PubChem BioAssay AID1224921 (Broad Institute, 2016)
Among all 1,400 compounds or so, about 350 (25%) were called active. Not shown: some 2% with an inconclusive outcome. The rule behind the calls is not given here. A selection follows. Measured potencies and affinities stand elsewhere.

Experiment: C. difficile growth inhibition, confirmation, 4-point retest (AID 1224921);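 note: plate controls were DMSO wells for no effect and levofloxacin 16 µg/mL wells for full effect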
Conditions: Clostridioides difficile clinical isolate growth, OD600, 24 h, hits give low values; at 30 µM unless noted

| SMILES | max activity |
| --- | --- |
| CO[C@H]1CN(C)C(=O)c2cc(NC(=O)NC(C)C)ccc2OC[C@H](C)N(Cc2ccccn2)C[C@@H]1C | -9.04% [at 1.95 µM] (inactive) |
| C[C@H](CO)N1C[C@H](C)[C@H](CN(C)C(=O)C2CCC2)Oc2ncc(C#Cc3cccc(F)c3)cc2C1=O | 15.1% [at 8 µM] (inactive) |
| C[C@H](NC(=O)C[C@H]1C=C[C@@H](NC(=O)C2CCC2)[C@H](CO)O1)c1ccccc1 | -11.6% (inactive) |
| CNC[C@@H]1Oc2cc(-c3ccccc3F)ccc2S(=O)(=O)N([C@@H](C)CO)C[C@H]1C | 20.5% (inactive) |
| O=C(N[C@@H]1C=C[C@@H](CC(=O)N2CCCCC2)O[C@@H]1CO)c1ccc2c(c1)OCO2 | 15.7% [at 8 µM] (inactive) |
| CO[C@H]1CN(C)C(=O)c2cc(NS(=O)(=O)c3cccc(F)c3)ccc2OC[C@@H](C)N(Cc2cc(F)ccc2F)C[C@@H]1C | 33.9% (inactive) |
| C[C@H]1CN([C@@H](C)CO)S(=O)(=O)c2ccc(C#CCC3CCCC3)cc2O[C@@H]1CN(C)C | -13.1% [at 1.95 µM] (inactive) |
| N#C[C@H]1[C@@H](c2ccc(C3=CCCCC3)cc2)[C@H](CO)N1S(=O)(=O)c1ccccc1 | -7.4% [at 1.95 µM] (inactive) |
| N#C[C@@H]1[C@@H](c2ccc(C#Cc3cccnc3)cc2)[C@@H](CO)N1C(=O)C1CCCCC1 | 27.2% (inactive) |
| C[C@@H]1CN([C@@H](C)CO)S(=O)(=O)c2ccc(C#CCC3CCCC3)cc2O[C@H]1CN(C)C(=O)CN(C)C | -17.9% (inactive) |
| C[C@H](CO)N1C[C@H](C)[C@H](CN(C)C)Oc2cc(C#CCC3CCCC3)ccc2S1(=O)=O | 37% (inactive) |
| CCC(=O)N(C)C[C@H]1Oc2cc(C#CCC3CCCC3)ccc2S(=O)(=O)N([C@@H](C)CO)C[C@@H]1C | 24.3% (inactive) |
| C[C@@H]1CN([C@H](C)CO)S(=O)(=O)c2ccc(C#CCC3CCCC3)cc2O[C@@H]1CN(C)C | 14.7% [at 8 µM] (inactive) |
| CO[C@H]1CN(C)C(=O)c2cc(NC(=O)NC(C)C)ccc2OC[C@@H](C)N(C)C[C@H]1C | 4.11% (inactive) |
| O=C(CN1CCOCC1)NCC[C@H]1CC[C@H](NC(=O)Cc2ccccn2)[C@@H](CO)O1 | -9.14% [at 0.5 µM] (inactive) |
| CCCNC(=O)Nc1ccc2c(c1)C(=O)N(C)C[C@H](OC)[C@@H](C)CN(C)[C@H](C)CO2 | -9.08% [at 8 µM] (inactive) |
| C[C@H]1CN([C@@H](C)CO)S(=O)(=O)c2ccc(C#CCC3CCCC3)cc2O[C@H]1CN(C)C | 10.1% [at 8 µM] (inactive) |
| C[C@@H]1CN([C@H](C)CO)S(=O)(=O)c2ccc(C#CC3CCCC3)cc2O[C@H]1CN(C)C | 49.4% (inactive) |
| CC(=O)N(C)C[C@H]1Oc2cc(C#CC3CCCCC3)ccc2S(=O)(=O)N([C@H](C)CO)C[C@H]1C | 12.6% [at 8 µM] (inactive) |

| SMILES | max activity |
| --- | --- |
| C[C@H](CO)N1C[C@H](C)[C@@H](CN(C)C)Oc2cc(C#CCC3CCCC3)ccc2S1(=O)=O | 7% [at 7.5 µM] (inactive) |
| O=C(Nc1cc(F)ccc1F)N[C@@H]1CC[C@H](CC(=O)N2CCc3ccccc3C2)O[C@H]1CO | 38.5% (inactive) |
| O=C(N[C@H]1C=C[C@H](CC(=O)N2CCOCC2)O[C@H]1CO)c1cccc(F)c1 | -11.2% [at 1.95 µM] (inactive) |
| CO[C@@H]1CN(C)C(=O)c2ccc(NC(=O)c3ccc(F)cc3)cc2OC[C@@H](C)N(C(=O)CN(C)C)C[C@@H]1C | -12.8% [at 1.95 µM] (inactive) |
| C[C@H]1CN([C@@H](C)CO)S(=O)(=O)c2ccc(C3=CCCCC3)cc2O[C@@H]1CN(C)Cc1ccncc1 | 42.8% (inactive) |
| CO[C@H]1CN(C)C(=O)c2ccc(NC(=O)c3nc4ccccc4s3)cc2OC[C@@H](C)N(Cc2cccnc2)C[C@@H]1C | 23.4% (inactive) |
| COCCNC(=O)C[C@H]1C[C@H]2c3cc(NC(=O)Nc4ccc(C(F)(F)F)cc4)ccc3O[C@H]2[C@@H](CO)O1 | -9.02% (inactive) |
| O=C(C[C@H]1C[C@H]2c3cc(NC(=O)Nc4ccc(C(F)(F)F)cc4)ccc3O[C@H]2[C@H](CO)O1)NCC1CC1 | -13.1% [at 1.95 µM] (inactive) |
| O=C(C[C@H]1C[C@H]2c3cc(NC(=O)Nc4ccc(C(F)(F)F)cc4)ccc3O[C@H]2[C@@H](CO)O1)NCC1CC1 | -16.4% [at 0.5 µM] (inactive) |
| COCCNC(=O)C[C@@H]1C[C@@H]2c3cc(NC(=O)Nc4ccc(C(F)(F)F)cc4)ccc3O[C@@H]2[C@H](CO)O1 | 9.41% (inactive) |
| COCCNC(=O)C[C@H]1C[C@H]2c3cc(NC(=O)Nc4ccc(C(F)(F)F)cc4)ccc3O[C@H]2[C@H](CO)O1 | -7.9% [at 1.95 µM] (inactive) |
| O=C(C[C@H]1C[C@@H]2c3cc(NC(=O)Nc4ccc(C(F)(F)F)cc4)ccc3O[C@@H]2[C@@H](CO)O1)NCC1CC1 | 14.9% (inactive) |
| CC(C)(C)[S@](=O)N1Cc2cc(C(=O)NCc3ccc4c(c3)OCO4)nc(-c3cccc(-c4cccnc4)c3)c2[C@@H]1CCO | 32.4% [at 35 µM] (inactive) |
| O=C(C[C@@H]1C=C[C@@H](NC(=O)CCN2CCCCC2)[C@H](CO)O1)Nc1ccc(-c2ccccc2)cc1 | 21.5% (inactive) |
| CC(C)c1cn(CC[C@@H]2CC[C@H](NS(=O)(=O)c3ccc(F)cc3)[C@H](CO)O2)nn1 | -12.5% (inactive) |
| N#C[C@@H]1[C@H](c2ccccc2)[C@H](CO)N1S(=O)(=O)c1ccc(-c2ccccc2)cc1 | 15.3% (inactive) |
| C[C@@H]1CN([C@@H](C)CO)C(=O)c2cc(C3=CCCCC3)cnc2O[C@@H]1CN(C)C(=O)c1cccc(F)c1 | 24.7% (inactive) |
| C[C@H](NC(=O)C[C@@H]1C[C@@H]2c3cc(NC(=O)CC4CC4)ccc3O[C@@H]2[C@H](CO)O1)c1ccccc1 | 8.12% [at 35 µM] (inactive) |
| O=C(C[C@H]1C[C@H]2c3cc(NC(=O)Nc4ccc(C(F)(F)F)cc4)ccc3O[C@H]2[C@@H](CO)O1)NCc1ccc(Cl)cc1 | -6.14% [at 7.5 µM] (inactive) |
